Measured values published in PubChem BioAssay (NCI).
Compounds without any hit were thinned out: in the full panel of roughly 83,000, 20% have a hit.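 Testing used 96-well plates and a 48-hour single-concentration exposure. Example: -40 means 40% of the starting cells died.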 Calls of active or inactive are those of the source. The calls were made as follows: active = growth percent below 10; inactive = the rest.

Columns and labels:
Assay in all cases: NCI-60 one-dose screen, 48 h (100 = growth as untreated, 0 = no growth, -100 = all killed)
Conditions in all cases: 10 µM unless noted
[1] = system: HCT-15 colon
[2] = system: HT29 colon
[3] = system: SNB-75 CNS
[4] = system: SNB-19 CNS
[5] = system: U251 CNS
[6] = system: PC-3 prostate
[7] = system: UACC-62 melanoma
[8] = system: LOX IMVI melanoma
[9] = system: SK-MEL-28 melanoma
[10] = system: SK-MEL-2 melanoma
[11] = system: EKVX NSCLC
[12] = system: SN12C renal
[13] = system: UO-31 renal
[14] = system: TK-10 renal
[15] = system: ACHN renal
[16] = system: CAKI-1 renal
[17] = system: CCRF-CEM leukemia
[18] = system: MOLT-4 leukemia
[19] = system: A498 renal
[20] = system: SK-MEL-5 melanoma

Measured: growth

CCCC/C=N/NC(=S)NCc1ccccc1
inactive: [1] 95.8% | [2] 101% | [3] 86% | [4] 95.9% | [5] 97.1% | [6] 86.1% | [7] 93.8% | [8] 97.3% | [9] 98.2% | [10] 106% | [11] 101% | [12] 96.1% | [13] 93.3% | [14] 103% | [15] 99.4% | [16] 100% | [17] 99.1% | [18] 95%

COc1ccc(/C=C/c2nc(Nc3ccc(S(=O)(=O)NC(C)=O)cc3)c3ccccc3n2)cc1
active: [19] 9.58%
inactive: [1] 55.2% | [2] 67.2% | [3] 97.7% | [4] 78.9% | [5] 74.8% | [6] 79.3% | [7] 25.6% | [8] 38.3% | [9] 96.1% | [10] 99% | [11] 81.6% | [12] 86.7% | [13] 80.6% | [14] 92% | [15] 68.6% | [16] 59.6% | [17] 81.7% | [18] 79.3%

O=C(Cn1c[n+](CC(=O)c2ccc([N+](=O)[O-])cc2)c2ccccc21)Nc1cccc2cccnc12
inactive: [1] 101% | [2] 40.4% | [3] 29.8% | [4] 37.5% | [5] 63.7% | [6] 38.9% | [7] 69.1% | [8] 86.3% | [9] 78.7% | [10] 41.4% | [11] 73.6% | [12] 30% | [13] 66% | [14] 114% | [15] 93.8% | [16] 84.1% | [19] 94.7% | [17] 89.4% | [18] 92.8%

COc1ccc(C(C)=O)c(OC)c1
inactive: [1] 106% | [2] 92% | [3] 91.7% | [4] 100% | [5] 101% | [6] 91.1% | [7] 96.1% | [8] 103% | [9] 109% | [10] 94.6% | [11] 114% | [12] 106% | [13] 97.4% | [14] 99.5% | [15] 110% | [16] 99.7% | [17] 103% | [18] 102%

C=C1C(=O)O[C@H]2[C@H]1CC/C(C(=O)NCCCCCNC(=O)/C1=C/CC[C@@]3(C)O[C@H]3[C@H]3OC(=O)C(=C)[C@@H]3CC1)=C\CC[C@@]1(C)O[C@@H]21
inactive: [1] 95.5% | [2] 102% | [3] 103% | [4] 102% | [5] 99.3% | [6] 91.6% | [20] 100% | [8] 99.9% | [9] 101% | [11] 105% | [12] 109% | [13] 92.6% | [14] 96.5% | [15] 102% | [16] 106% | [17] 105% | [18] 96.2%

CSc1nc2sc3cccc(Cl)c3n2c(=N)c1C#N
inactive: [1] 111% | [2] 113% | [3] 103% | [4] 109% | [5] 95.6% | [6] 90.8% | [7] 90% | [8] 93.7% | [9] 115% | [10] 105% | [11] 90.1% | [12] 101% | [13] 68.5% | [14] 123% | [15] 95% | [16] 86.8% | [19] 56.2% | [17] 86% | [18] 90%

COCCCN1CC(O)=C(c2nc(-c3ccc(C)cc3)cs2)C1=N
inactive: [1] 110% | [2] 128% | [3] 154% | [4] 98.6% | [6] 94.3% | [20] 103% | [7] 103% | [8] 102% | [9] 159% | [10] 113% | [11] 97.3% | [12] 92.9% | [13] 80.6% | [14] 138% | [15] 111% | [16] 96.1% | [19] 93.3% | [18] 86.4%

Cc1nnc2c(Cc3ccccc3)nc3ccccc3n12
inactive: [1] 106% | [2] 105% | [3] 78.1% | [4] 103% | [6] 104% | [20] 97.6% | [7] 100% | [8] 92.4% | [9] 103% | [10] 110% | [11] 90.9% | [12] 99.6% | [13] 90.8% | [14] 101% | [15] 100% | [16] 88.3% | [19] 90.6% | [17] 91.1% | [18] 91.2%

COc1cc2c(=O)n(CCN(C)C)c3c4cc5c(cc4ccc3c2cc1OC)OCO5
active: [1] -13.3% | [2] 0.585% | [4] 6.11% | [6] 7.26% | [20] -68.7% | [7] -85.6% | [8] -58.3% | [9] -33.9% | [10] -65.1% | [11] -1.09% | [12] -4.74% | [13] -77.6% | [14] -76.2% | [15] -92.6% | [16] -89.5% | [17] 2.56% | [18] 3.91%
inactive: [3] 17.8%

CCN1Cc2nc3sc(C)c(C)c3c(=O)n2C=C1C
active: [6] -6.34% | [18] -3.45%
inactive: [1] 49.7% | [2] 22.1% | [3] 88% | [4] 49.4% | [20] 78.7% | [7] 46.9% | [8] 53.5% | [9] 67.3% | [10] 91.9% | [11] 59.8% | [12] 57.1% | [13] 34.4% | [14] 87.5% | [15] 65.3% | [16] 61.6% | [19] 108%

COc1ccc(C(=O)c2cc(C)c(OC)c(C)c2)c(OC)c1OC(=O)C(Cl)Cl
active: [1] 3.34% | [20] -20.8%
inactive: [2] 22.4% | [3] 56.3% | [4] 22.2% | [6] 19.1% | [7] 29.3% | [8] 20.3% | [9] 53.3% | [10] 24.4% | [11] 58.4% | [12] 30.1% | [13] 35.3% | [14] 50.9% | [15] 18.3% | [16] 39.8% | [17] 11.1% | [18] 20.7%

NC1[C@H](c2c[nH]c3ccccc23)c2c([nH]c3ccccc23)[C@H]1c1c[nH]c2ccccc12 (stereo partly drawn)
inactive: [1] 84.8% | [2] 97.6% | [3] 97.2% | [4] 95.2% | [6] 78.3% | [20] 85.2% | [7] 72.5% | [8] 90.1% | [9] 103% | [10] 98.2% | [11] 85.1% | [12] 88.9% | [13] 80.2% | [14] 119% | [15] 88% | [16] 84.8% | [17] 94.5% | [18] 80.6%

NNC(=O)c1ccc(-n2nc(-c3ccccc3)c3ccccc32)cc1
inactive: [1] 57.6% | [3] 53.6% | [4] 66.1% | [5] 22.6% | [6] 69.4% | [20] 84.5% | [7] 80.7% | [8] 68.2% | [9] 83.9% | [10] 79.3% | [11] 63.4% | [12] 75.1% | [13] 68% | [14] 110% | [15] 85.6% | [16] 76.5% | [19] 75% | [17] 37.2% | [18] 74.8%

CCOC(=O)Oc1c(OC)cc(C(=O)c2ccc(OC)c(OC(=O)CCl)c2OC)cc1OC
active: [10] 8.91%
inactive: [1] 16.6% | [2] 35.9% | [3] 36.3% | [4] 22.8% | [6] 23% | [20] 34.9% | [7] 30.6% | [8] 43.5% | [9] 47.4% | [11] 70% | [12] 42.4% | [13] 46.6% | [14] 39.1% | [15] 36% | [16] 30.3% | [17] 15.9% | [18] 29.6%

O=C(CCN1CCCC1)Nc1ccc2c(Nc3ccc(Br)cc3)c3ccccc3nc2c1
active: [1] -73.9% | [2] 1.67% | [4] -0.557% | [6] 4.09% | [8] -92.4% | [9] -28.6% | [13] -96.8% | [14] -36.1% | [17] -15.6% | [18] -33.8%
inactive: [3] 37.3% | [20] 31.7% | [7] 77.8% | [10] 97.1% | [11] 59.5% | [12] 30% | [15] 29.4% | [16] 15.3%

N#C/C(=C\c1ccc([N+](=O)[O-])s1)c1nc2cc(Cl)ccc2s1
active: [1] -45.9% | [6] -0.522% | [20] -94.4% | [8] -29.2% | [10] -19.6% | [11] 7.23% | [12] -27.5% | [13] -15.8% | [15] -46.6% | [17] 0.557% | [18] 8.53%
inactive: [2] 33.7% | [3] 49.7% | [4] 12.8% | [7] 19.5% | [9] 21.1% | [14] 34.8% | [16] 43.3% | [19] 114%
